In ChEMBL document CHEMBL4888484, “Replenishing the malaria drug discovery pipeline: Screening and hit evaluation of the MMV Hit Generation Library 1 (HGL1) against asexual blood stage Plasmodium falciparum ,using a nano luciferase reporter read-out” (2022):
The campaign covered roughly 4,800 compounds. About 420 (8.8%) showed an effect of 50% or more. Shown is part of a subset that was picked to be rich in strong results.

What follows are compounds tested on Plasmodium falciparum (assay: Confirmatory screen in NF54 nanoGlo assay, in single point, at 2uM, 72h). Details: timepoint 72 hour.
Format: functional, Erythrocyte

SMILES	% Inhibition [%]
CC1(C)CN(C(=O)CN2CCOCC2=O)C2CCCC21 (configuration not stated)	-16
O=C(Nc1ccc2c(c1)c1cc(Br)ccc1n2Cc1ccccc1)c1ccccc1	4
Cc1ccc(C(=O)C[n+]2cc(-c3ccc(-c4ccccc4)cc3)n(C)c2N)cc1	4
Cc1nccn1-c1ncc(NC(=O)Nc2ccc3c(c2)OCO3)cn1	21
COc1ccc2oc(-c3ccc(CNC(=O)c4ccc(C)cc4)cc3)nc2c1	-3
O=C(Cn1c(=O)n(Cc2nc(-c3ccccc3)no2)c(=O)c2ccccc21)Nc1cccc(Cl)c1	5
Fc1ccc(-c2csc(N3CCC[C@H](c4cn[nH]c4)C3)n2)cc1	-1
O=C1CCN(C(=O)C2(c3cccc(Cl)c3)CCCC2)CCN1	2
O=C(NCC1CC1)c1cn[nH]c1-c1ccccc1	-1
Cc1cc(N)n(-c2nc(-c3ccccc3)cc(=O)[nH]2)n1	1
Cc1nsc2ncc(C(=O)N3CCC(C)CC3)c(N3CCC(C(=O)Nc4cc(F)ccc4F)CC3)c12	60
Cc1oc(-c2ccn[nH]2)cc1S(=O)(=O)Nc1ccc(F)c(Cl)c1	40
CCn1ccc([C@H](C)NC(=O)c2cc(C)c(C)s2)n1	-6
COC(CNC(=O)OC(C)(C)C)CC(=O)NC1CC(C)CCC1C(C)C (configuration not stated)	-7
Oc1nc(N2CCOC3(CCCC3)C2)ncc1F	51
Cc1ncccc1C(=O)NCCc1csc(-c2ccccc2)n1	-11
O=C(c1ccccc1)c1c[nH]c2c(F)cc(F)cc2c1=O	-5
O=C(Nc1ccc(-n2cncn2)cn1)c1cscn1	-18
CC(C)C[C@H](N)C(=O)N1CC2CCCCC2C1 (some centres not stated)	-3
CN1CCN(C(=O)[C@H](C(=O)c2ccccc2)n2cc(Cl)ccc2=O)CC1	-9
CCS(=O)(=O)N1CCN(c2nc(Cc3ccc(C)cc3)nc3c2c(C)nn3-c2ccccc2)CC1	-3
O=c1[nH]c2ccccc2c(NCc2ccccc2)c1N1CCN(c2ccccc2)CC1	5
CCCCC[C@H](C)NC(=O)CCC(=O)Nc1cccnc1	-11
CCOc1cc(C(=O)Nc2ccc3nc4c(c(Nc5ccc(OC)c(OC)c5)c3c2)CCCC4)cc(OCC)c1OCC	96

SMILES	% Inhibition [%]
COc1ccc2cc3n(c2c1)C[C@](C(=O)NC1CCCCCC1)(c1ccccc1)N(Cc1ccccc1F)C3=O	-17
FC(F)Oc1cccc(-c2cc(C(F)(F)F)c3c(-c4ccc5c(c4)OCO5)noc3n2)c1	8
COc1ccc2c(c1)OC13CCN(C)CC1C2C(C(=O)c1ccccc1OC)C(=O)N3 (configuration not stated)	57
COc1ccc(C(=O)CN2C=CCC=C2c2nc(-c3ccc(Cl)cc3)cs2)cc1	72
Cc1cc(C(=O)NCCCn2cccn2)nc(N2CCOCC2)n1	0
CCS(=O)(=O)Nc1cc2c(C(C)=O)c(C)oc2cc1C	4
O=c1[nH]c2nc(N3CCC(N4CCCCC4)CC3)ncc2c(=O)n1-c1ccc2c(c1)OCO2	-9
CC(C)c1cc(=O)n(Cc2ccccc2Cn2cnc(C(C)C)cc2=O)cn1	-3
O=C(c1cc2c(s1)CCCC2)N1CCC[C@H](c2nnc3ccccn23)C1	-17
C[n+]1ccc(-c2ncc(-c3ccccc3)o2)c2ccccc21	75
Cc1cc(C(=O)N[C@@H](C)CO)c(C)n1-c1nccs1	-19
CC1CCN(C[C@H]2CCCCCN2C(=O)NCCc2ccccc2)CC1	34
COc1ccc(Nc2nnc(-c3ccc(NC(=O)C(=O)NCCCn4ccnc4)cc3)s2)cc1	56
C[C@H](Nc1nc(N2CCCCC2)nc2ccccc12)c1ccccc1	-1
O=c1c2ccccc2nnn1-c1ncc(C(F)(F)F)cc1Cl	-9
Nc1nccnc1C(=O)NCc1ccc(Cn2ccnc2)cc1	-5
O=C(NC1=NN2C(=NC(c3ccc(Cl)cc3)=C[C@H]2c2ccc(F)cc2)N1)c1ccc(Cl)cc1	32
CCC(C)(CC)[C@@](O)(C#CC[N+]1(Cc2ccccc2)CCCCC1)c1ccccc1	7
CC(=O)Nn1ccc2nc(N3CCOCC3)ncc2c1=O	-7
Cc1ccc(CNC(=O)c2csnn2)n1C	-1
Cn1ccnc(N[C@@H](COc2ccccc2F)c2ccccc2)c1=O	-7
CCN(CC)CCCNC(=O)[C@H]1CCCN(c2nc3ccccc3n(Cc3ccccc3)c2=O)C1	0
CCN1C(=O)[C@@]2(CC(=O)Nc3c2c(C)nn3-c2ncnc3nc[nH]c23)c2cc(C)ccc21	2
O=C(Cc1ccc(Cl)cn1)Nc1ccnn1[C@H]1CCCc2ccccc21	-10

SMILES	% Inhibition [%]
COC(=O)c1c(NC(C)=O)c2cc(NC3CCOCC3)cnc2n1CCc1ccc(OC)cc1	70
CCOC(=O)c1nc(-c2cccnc2)cs1	-12
O=C(c1ccc2c(c1)OCO2)N1CCn2c1nc1ccccc12	65
O=C(NC1CCCCC1)c1cc2c(Cl)ccc3c2n1CCO3	-10
Cc1c(C2=NO[C@H]3C(=O)N(c4ccc5ccccc5c4)C(=O)[C@@H]23)cnn1C	0
CC(C)n1cc(CN[C@@]2(CO)CCCc3ccccc32)cn1	-5
CCCN1CCC(NCc2ccc(-c3cccc(Cl)c3Cl)o2)CC1	65
O=C(c1cncc(Br)c1)N1CC[C@H](c2nc(C3CCOCC3)no2)C1	-2
CC(C(=O)Nc1cc(F)ccc1F)N1CCCC(c2nncn2C(C)C)C1 (configuration not stated)	-3
COCCCn1c(NS(=O)(=O)c2ccccc2)c(S(=O)(=O)c2ccc(C)cc2)c2nc3ccccc3nc21	61
Cc1cccc(-c2nc3nc(C)c(CC(=O)N4CCCCC4)c(C)n3n2)c1	1
NCc1ccc(O)c(Br)c1	2
CNS(=O)(=O)CC(=O)Nc1cc(Br)c(F)cc1F	-12
C[C@H](N)c1ccc(Nc2ncc3cc(-c4ccncc4)ccc3n2)cc1	93
CN(CCCNC(=O)Cc1n[nH]c(=O)c2ccccc12)Cc1ccccc1	-2
COCc1cc(=O)n(CC(=O)NCc2ccccc2Cl)c(N2CCCC2)n1	-11
O=C(O)c1nccc(C(F)(F)F)c1Cl	-19
Cc1cc(F)ccc1NC(=O)Cn1nc(C2CC2)c2c(C(F)F)cc(=O)[nH]c21	-4
CCOc1ccc(-c2cc(NC(=O)c3cc(-c4cccnc4)nc4ccccc34)on2)cc1OCC	94
CC(C)Oc1cccnc1C(=O)N(C)c1cnn(C)c1	-5
Cc1ccc(/N=C(\N)C(Cl)(Cl)Cl)c(C)c1	-2
COc1ccc(CNC(=O)c2ccc(Cl)c(-n3c(C)nc4cccnc43)c2)c(OC)c1	2
COc1ccc(C(=O)N[C@@H](C(=O)Nc2ccccc2C)c2ccc(Cl)cc2)cc1	7
COC(=O)C1=C(C(=O)OC)SC(=C2C(=S)C(C)(C)N(C(=O)c3cccnc3)c3c(C)cc(C)cc32)S1	4
